Out of some 290,000 compounds screened, about 150 (0.052%) were called active.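 The calls were made as follows: active = inhibition of at least 50% with at least 30 cells and total cytoplasm GFP at most 10,000,000; inconclusive = under 30 cells or total GFP of 10,000,000 plus; inactive = the rest.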 What follows is part of a selection rich in actives, with near analogues and random picks from the rest. Results with a measured potency or affinity are listed apart.

By inhibition is commonly meant the drop in the measured response relative to a control, in per cent.

The target in this test is G-protein coupled receptor 35 (Homo sapiens) (UniProt Q9HC97). The test can be described thus: inhibition of zaprinast-stimulated GPR35 beta-arrestin translocation – imaging, U2OS, beta-arrestin-GFP, zaprinast agonist, primary screen (AID 2058). The settings on record: zaprinast antagonism, at 10 µM, hits give high values.
Chain of G-protein coupled receptor 35 (Homo sapiens) (Q9HC97 whole entry, looked up): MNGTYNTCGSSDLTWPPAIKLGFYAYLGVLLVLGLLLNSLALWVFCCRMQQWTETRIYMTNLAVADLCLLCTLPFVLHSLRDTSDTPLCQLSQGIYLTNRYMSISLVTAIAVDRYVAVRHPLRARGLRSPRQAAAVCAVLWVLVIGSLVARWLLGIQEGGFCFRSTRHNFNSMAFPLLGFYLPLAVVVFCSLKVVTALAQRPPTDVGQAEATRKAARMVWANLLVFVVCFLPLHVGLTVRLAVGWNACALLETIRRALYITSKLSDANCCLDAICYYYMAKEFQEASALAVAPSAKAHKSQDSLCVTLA
For `CCOC(=O)N1CCN(C(=O)C2CCN(S(=O)(=O)c3ccc(OCC)cc3)CC2)CC1`, the inhibition is 10.5% (inactive).
With `CCCS(=O)(=O)c1c(S(=O)(=O)CCC)c2c3ccccc3ccn2c1C(N)=O`, the inhibition was -10.5% (inactive).
For `C/C(=N/NC(=O)CNC(=O)C1COc2ccccc2O1)c1cccc(O)c1` (configuration not stated) the value was 0.2% (inactive); for `CN(C)c1ccc(/C=C/C(=O)c2cc(Cl)ccc2O)cc1`, 57.6% (active).
In the case of `COc1cccc(C(=O)NC(=S)Nc2ccccc2N2CCCCC2)c1`, the inhibition was 9.4% (inactive).
Then `O=C(Nc1nc2ccc3ccccc3c2s1)c1ccc(N2CCCCC2)c([N+](=O)[O-])c1`, with 5.5% (inactive); and `CCCCCC(=O)N/N=C(\C)c1ccc(Cl)cc1`, with -9.2% (inactive); and `O=C1/C(=C/c2ccc(Cl)cc2)NC(=S)N1Cc1cccnc1`, with -2.2% (inactive).
For `COc1ccc(C)cc1Nc1n[n+](-c2ccccc2)c(-c2ccc(C(=O)O)cc2)s1` the value was 7.9% (inactive); for `O=C(CN1C(=O)S/C(=C/C=C/c2ccccc2)C1=O)Nc1ccc(C(=O)O)cc1`, -12.3% (inactive); for `CC(C)(C)OC(=O)N1CC=C2C(C#N)=C(N)C(C#N)(C#N)[C@H](c3cccnc3)[C@H]2C1`, 3.8% (inactive).
As to `COc1cc([C@@H]2[C@H]3CN(C)CC=C3C(C#N)=C(N)C2(C#N)C#N)cc2c1OCO2`, the inhibition was 48.3% (inactive).
For `COc1ccc(C2c3c(ccc4ccccc34)Oc3ncn4nc(CO/N=C/c5ccccc5)nc4c32)cc1` (configuration not stated) the value was -1.8% (inactive); for `CC(C)c1ccc(C(=O)NC(=S)Nc2ccc3[nH]c(=O)[nH]c3c2)cc1`, -6.7% (inactive); for `CCOC(=O)CC1C(=O)NCCN1c1nc2c(C)cccn2c(=O)c1/C=C1\SC(=S)N(C(C)CC)C1=O` (configuration not stated), 55.7% (active).
For `CCC(=O)c1c[nH]c(C(=O)NCCc2ccccn2)c1` the value was -8% (inactive); for `O=C(/C=C/c1ccccc1)NC(NC(=S)Nc1ccc(Cl)cc1Cl)C(Cl)(Cl)Cl` (configuration not stated), 76.2% (active); for `O=C(NCC1CCCO1)c1cc2cc(Cl)ccc2[nH]1` (configuration not stated), 2.4% (inactive).
Regarding `CN1CC=C2C(C#N)=C(N)C(C#N)(C#N)[C@H](c3cccs3)[C@H]2C1`, the inhibition was 39.8% (inactive).
As for `Cc1ccc(-c2cccc(C(=O)NCCc3ccccc3)n2)c2ccccc12`, the inhibition is -3.7% (inactive).
For `CC(C)c1ccc[n+](-c2nc([O-])sc2C=O)c1` the value was -8.7% (inactive).
Then `Cc1ccc(C(=O)O)cc1NC(=O)C1=CSCCO1`, with -0.5% (inactive).
Then `CCCc1c(O)nc(SCC(=O)NCc2ccco2)[nH]c1=O`, with -14.7% (inactive); and `Cc1cc(N2C(=O)C(O)=C(C(=O)c3ccc(C)o3)C2c2ccc([N+](=O)[O-])cc2)no1` (configuration not stated), with 4.2% (inactive); and `CCn1c(CC(=O)Nc2ccccc2F)nnc1SCC(=O)N1CCN(c2ccccc2)CC1`, with -10.6% (inactive).
For the compound `c1ccc(-c2ccc(SCc3cccnc3)nn2)nc1`, the inhibition was -18.4% (inactive).
For `O=C(CCCn1c(=O)[nH]c2cc(Cl)ccc2c1=O)NCCCN1CCCC1` the value was 1.1% (inactive); for `O=C(CCCN1C(=O)/C(=C/c2cccs2)SC1=S)Nc1ccc(O)c(C(=O)O)c1`, 99.6% (active).
For `O=S(=O)(Nc1ccc(N=Nc2ccccc2)cc1)c1ccccc1` the value was -12.2% (inactive); for `O=C(Nc1ccc(C2=NCCN2)cc1)c1ccc(Cl)c(C(=O)Nc2ccc(C3=NCCN3)cc2)c1`, 13.7% (inactive).
With `N#CC1=C(N)C(C#N)(C#N)[C@H](c2ccncc2)[C@H]2CN(C(=O)OCc3ccccc3)CC=C12`, the inhibition was 1% (inactive).
Then `CCOc1ccc(/C=C2/SC(=O)NC2=S)cc1`, with 5.9% (inactive); and `COc1ccc2c(c1)NC(c1ccc(N(C)C)cc1)c1cccn1-2` (configuration not stated), with 83.6% (active); and `O=C(Nc1ccccc1)C1=C[C@@H](c2csc3ccccc23)C[C@@H](OCc2ccc(CO)cc2)O1`, with -24.8% (inactive).
On to `Cc1cccc(/C=C2/S/C(=N/N=C3\CC4CCC3(C)C4(C)C)NC2=O)c1` (configuration not stated), for which the inhibition was 1.3% (inactive).
Regarding `COc1cc(/C=N/NC(=O)CC2(C)OCCCO2)ccc1OCc1ccccc1`, the inhibition is -7.2% (inactive).
Then `O=C(NCc1ccco1)C(=O)NCC1OCCCN1S(=O)(=O)c1ccc(Cl)cc1` (configuration not stated), with -6.3% (inactive); and `COc1cccc(CNS(=O)(=O)c2ccc3c(c2)N(C(C)=O)CCO3)c1`, with -10.2% (inactive).
On to `CCOc1ccccc1CNc1nnnn1C`, for which the inhibition is 2.8% (inactive).
With `O=C(CSc1nc2cc(Cl)ccc2c(=O)n1Cc1ccco1)Nc1ccc(S(=O)(=O)N2CCOCC2)cc1`, the inhibition is -2.6% (inactive).
Then `O=c1[nH]c(CN2CCCC2)nc2sc3c(c12)CCC3`, with 0.2% (inactive).
Then `O=C(Nc1cc([N+](=O)[O-])ccc1N1CCCC1)c1ccco1`, with -5% (inactive); and `N#C/C(=C\c1ccc(N2CCOCC2)o1)c1nc2ccccc2[nH]1`, with 26.1% (inactive).
Then `O=C(O)c1ccc(Nc2cc(Cl)c3nonc3c2[N+](=O)[O-])cc1`, with 8.7% (inactive).
Turning to `N#CC1=C(N)C(C#N)(C#N)C(c2ccncc2)C2CN(C(=O)OCc3ccccc3)CC=C12` (configuration not stated), the inhibition is -3% (inactive).
For `COC(=O)c1cc(NC2c3ccccc3C(=O)N2c2cccnc2)cc(C(=O)OC)c1` (configuration not stated) the value was -4% (inactive); for `CC(=O)Nc1ccc(-c2nnc(SCc3ccccc3C#N)n2C)cc1`, -3.6% (inactive); for `Cc1oc(=O)c(NC(=O)c2cccc(Cl)c2)cc1C(=O)c1ccccc1`, -3% (inactive).
For `Oc1ccc(C2=NN(c3ccccc3)C(c3ccc(F)cc3)C2)cc1` (configuration not stated) the value was 78.6% (active); for `O=C(/C=C/c1ccco1)Nc1ccccc1C(=O)Nc1cccc(C(=O)O)c1`, -11.1% (inactive).
For `CC(C)N1CC=C2C(C#N)=C(N)C(C#N)(C#N)C(c3ccccc3)C2C1` (configuration not stated) the value was 69% (active); for `CCCN1CC=C2C(C#N)=C(N)C(C#N)(C#N)C(c3cccc(OC)c3OC)C2C1` (configuration not stated), 101% (active); for `Cc1[nH]c2ccccc2c1/C=C/C(=O)c1ccccc1`, 4.5% (inactive).
For the compound `O=C(CCC1N=C2c3ccccc3N=C(SCC(=O)NCC3CCCO3)N2C1=O)NCc1ccc(F)cc1` (configuration not stated), the inhibition is -0.5% (inactive).
`O=C(c1ccsc1)N1CCCC(Nc2ccc(F)c(F)c2)C1` (configuration not stated): the inhibition was 0% (inactive).
For `O=C(/C=C/c1cccs1)c1cc(Cl)ccc1O` the value was -8.1% (inactive); for `COc1cc(-c2nc(Cc3c(F)cccc3Cl)no2)cc(OC)c1OC`, 7.3% (inactive).
